Laboratory results published in PubChem BioAssay (NCI).
This is part of a sample that, as a whole, favours compounds with a hit. Of some 79,000 tested, about 15% had one in any assay. Unmarked numbers belong to inactive results. Activity calls are given as the source filed them. Rule as the data show it: active = growth inhibition above about 70%; inactive = the rest.

Key:
[1] = NCI Yeast Anticancer Drug Screen. Data for the rad50 strain (AID 155);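 also: 0% = growth of vehicle-only cultures of the same strain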; settings: S. cerevisiae rad50 strain growth inhibition, stronger effect = higher value; at 50.0 µM unless noted
How it was run: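 Readout: growth inhibition relative to vehicle-treated cultures. Compound exposure was carried out in a genetically defined yeast strain deficient in DNA damage repair.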

[2] = NCI Yeast Anticancer Drug Screen. Data for the mec2-1 strain (AID 157); settings: S. cerevisiae mec2-1 strain, stronger effect = higher value; at 50.0 µM unless noted
How it was run: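 Compounds were applied to mec2-1 yeast cells. Their growth was then compared with that of vehicle-treated cultures to give growth inhibition.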

[3] = NCI Yeast Anticancer Drug Screen. Data for the sgs1 mgt1 strain (AID 161);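 also: 0% = growth of cultures given vehicle only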; settings: S. cerevisiae sgs1 mgt1 strain, stronger effect = higher value; at 50.0 µM unless noted
How it was run: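 This yeast growth screen uses a strain with defined DNA-repair lesions; compound-treated growth is compared with vehicle-treated growth.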

[4] = NCI Yeast Anticancer Drug Screen. Data for the cln2 rad14 strain (AID 165);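 also: 0% = growth equal to vehicle treated cultures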; settings: S. cerevisiae cln2 rad14 strain, stronger effect = higher value; at 50.0 µM unless noted
How it was run: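 Strain: cln2 rad14 yeast, altered in cell cycle control and DNA damage repair. Read-out: growth inhibition vs vehicle.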

[5] = NCI Yeast Anticancer Drug Screen. Data for the bub3 strain (AID 167); settings: S. cerevisiae bub3 mutant strain, stronger effect = higher value; at 50.0 µM unless noted
How it was run: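 Readout: yeast growth inhibition, expressed relative to vehicle-only wells. The test organism is a mutant strain from a panel with lesions in DNA repair or checkpoint genes.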

[6] = NCI Yeast Anticancer Drug Screen. Data for the mlh1 rad18 strain (AID 175); settings: S. cerevisiae mlh1 rad18 strain growth inhibition, stronger effect = higher value; at 50.0 µM unless noted
How it was run: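 A repair-deficient yeast strain is exposed to test compound, and growth is scored relative to vehicle-treated controls.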

Compound | growth inhibition [1] | growth inhibition [2] [%] | growth inhibition [3] | growth inhibition [4] [%] | growth inhibition [5] [%] | growth inhibition [6] [%]
COc1ccc(C2=N/C(=C\c3ccccc3)C(=O)O2)cc1 | -4.05% | 8.6 | 28.4% | -22.4 | -4 | -0.9
CCCCCCCCCC(OCC)OCC | -25.1% | -15.2 | -11.6% | -6.35 | -31.4 | -25.6
CCOC(=O)c1ccc(-c2ccc(Cl)cc2)[nH]1 | -7.3% | 0 | -3% | 2.45 | 34 | 3.2
CC(C)(C)OC(=O)N1CCC2(CC1)C(=O)NCN2c1ccccc1 | 23.4% | 11.9 | -3% | 31.2 | 0.7 | -38.9
C=CCS(=O)(=O)CC=C | 23.9% | -12.5 | -7.3% | 3 | -15.6 | 17.9
Cc1ccc(SCC(O)=C2C(=O)CCCC2=O)cc1 | -11.4% | -12.3 | 15.1% | -0.45 | -2.25 | -7.45
CCOc1ccc(NC(=O)C(=O)CC(=O)c2c(C)n([O-])c3ccccc3[n+]2=O)cc1 | -5.95% | 3.8 | -34.5% | 7.2 | 0.1 | -10.8
CCC(C)C(NC(=O)Cc1ccccc1)C(=O)O (stereo unspecified) | 4.55% | -9.45 | -4.1% | -23.2 | 8.95 | 5.75
O=S(=O)([O-])[O-].O=c1[nH]cnc2[nH]ncc12.O=c1[nH]cnc2[nH]ncc12.[Zn+2] | -26.2% | 4.15 | -15.9% | 3.65 | -20.8 | -17.6
OCc1ccccc1Sc1ccccc1CO | 15.8% | -8.6 | 2.6% | 11.8 | -31.6 | 24
CCS(=O)(=O)C(CCCl)S(=O)(=O)CC | 2.45% | 0.9 | 16.4% | 8.55 | 17.4 | 13.9
CC(=O)C1=CC2(OC3CCC(O)(C(=O)CO)C(C)O3)C(=O)c3c(cc4cccc(O)c4c3O)CC2C(O)C1O (stereo unspecified) | -6.2% | -1.05 | 2.9% | -21.2 | 20.8 | 9.65
COc1cc(OC)c(/C=N/N=C(\N)NO)c(OC)c1 | -8.95% | 12.2 | -0.7% | 9.65 | -1.15 | -9.75
C=CCc1cc2c(C)cc(=O)oc2c(C)c1OC(C)=O | -4.1% | -23.8 | -1.1% | 13.1 | -25.9 | -2.45
OC1(C2NCCc3ccccc32)CCN(CCc2ccccc2)CC1 (stereo unspecified) | 21.8% | 10.7 | 25.5% | 20.2 | 2.95 | 8.9
CN(CCO)CCCC1COc2ccccc2O1 (stereo unspecified) | -31.6% | -39.1 | -21.1% | 6.5 | -8.65 | -8.35
C=C(Br)CNC(=O)C(O)(c1ccccc1)c1ccccc1 | -4.15% | 3.65 | 0% | -15.6 | 5.15 | -16.9
O=[n+]1c2c(n([O-])c3ccccc31)CCCCCCCCCC2 | -52.6% | -1.95 | 7.15% | -35.2 | 0.95 | 7.9
Cn1c2c(c(=O)c3cc(O)ccc31)CC(O)C(C)(C)O2 (stereo unspecified) | -8.9% | -10.8 | -11.7% | -11 | 8.8 | -2.7
COc1ccc(Br)cc1C1OC(=O)c2c(OC)c(OC)cc([N+](=O)[O-])c21 (stereo unspecified) | 33.9% | 5.25 | 20.5% | 8.2 | 2.3 | 18.2
CCC1NC(=O)C1NC(=O)OC (stereo unspecified) | 23.6% | -1.15 | 22.6% | 0.55 | 12.6 | 22.8

Compound | growth inhibition [1] | growth inhibition [2] [%] | growth inhibition [3] | growth inhibition [4] [%] | growth inhibition [5] [%] | growth inhibition [6] [%]
C=C1C(=O)OC2C3[C@@]4(C)O[C@H]4[C@H]4O[C@@]34[C@](C)(O)CC(OC(C)=O)[C@@H]12 (stereo partly specified) | -16.4% | -30.6 | -7.3% | -7.45 | -24.4 | -22.1
Cc1ccc(C(=O)/C=C/C(=O)c2ccc(C)cc2)cc1 | 4.55% | 29.9 | 19.2% | 19.9 | 14.9 | 3.8
O=S1(=O)OCCOS(=O)(=O)C1Cc1nc2ccccc2[nH]1 | 3.25% | 15.8 | 1.25% | 56.9 | -0.05 | 37.1
CCc1ccc(NC(=O)c2ccccc2)cc1CC | -11.3% | -11 | -2.5% | -97.3 | -4.05 | -19.1
CC(=O)N(CCC(C)C)CCC(C)C | 17.9% | 2.3 | 5.5% | 14.3 | -8.05 | -11.2
O=c1[nH]c2cc(Cl)ccc2nc1/C(=N\O)C(O)c1ccc([N+](=O)[O-])cc1 (stereo unspecified) | 8% | 14.2 | -21.2% | -24.6 | -17.2 | -5
COc1ccc2[nH]c3cc4c(=O)c5cc(OC)ccc5[nH]c4cc3c(=O)c2c1 | -31.6% | -15.8 | -6.2% | 5.05 | -2.9 | -37.6
Cc1ccc(C(=O)c2ccc([N+](=O)[O-])cc2)cc1 | -21.1% | -20.4 | -34.5% | -50 | 8.3 | -41.1
Cc1cc(N(CCCCl)CCCCl)ccc1C=Nc1cc(Cl)c(O)c(Cl)c1 | 71.8% (active) | 6.15 | 84.8% (active) | -13.9 | 53 | 57.2
O=C1C=CC=C/C1=C1/SC(c2ccccc2)=C(O)N1c1ccccc1 | -40.2% | -8.2 | -12.5% | -17.3 | -19.9 | -18.5
S=c1[nH]nc(-c2n[nH]c3ccccc23)o1 | 3.3% | 3.6 | 5.9% | -51.3 | -3 | 1.25
CCc1ccc2c(-c3ccccc3)c3c(-c4ccccc4)c4ccccc4c(-c4ccccc4)c3c(-c3ccccc3)c2c1 | 16.6% | 7.3 | -5.8% | -28.4 | -8.15 | 23.4
CCOc1ccc(C(C)c2cc3c(cc2OCC(=O)O)OCO3)cc1 (stereo unspecified) | 0.65% | -6.4 | -8.45% | 25.1 | -6.9 | -11.6
CCCCC/C([O-])=C1/C(=O)N(c2ccccc2)N=C1C.CCCCC/C([O-])=C1/C(=O)N(c2ccccc2)N=C1C.[Cu+2] | 2.1% | 0.75 | -13.7% | -6.1 | -2.75 | 7.75
O=C(Cc1ccccc1)NC/C=N/O | 26.5% | -20 | 10.2% | -2 | -43.1 | -4.75
Cc1cc(C(=O)O)cc(C)c1N(C)C=O | -0.8% | 6.25 | 3.15% | 2.35 | -1.05 | 4.45
CC(C)(O)C1CC(=O)C(C)(C2C(O)CC3(C)C4CC=C5C(CCC(O)C5(C)C)C4(C)C(=O)CC23C)O1 (stereo unspecified) | 65% | 63 | 45% | 42.9 | 56.1 | 47.6
COc1cc2c(=O)[nH]c3cc(N)ccc3c2cc1N | 9.6% | 7.9 | -4.2% | -7.8 | -3.95 | 0.6
O=P(O)(O)OCC1OC(n2cnc3c(=S)nc[nH]c32)C(O)C1O (stereo unspecified) | -17.4% | 3.95 | -14.1% | 3.9 | -7.7 | -3.55
N#C/C(=C/n1c(=S)[nH]c2ccccc21)C(N)=O | -30.3% | -38.6 | -19.2% | -12.4 | -7.25 | -14.6
